From the supplement of paper PMC6555819

Tests used:
Test in all cases: PBM binding z-score (relative to random genomic background probes); higher = stronger binding; sequences stand for … in GC…GCGATTGACAGCGTAGAATGAAGG
[1] = test system: FXR:RXRa (NR concentration 270 nM, RXRa partner concentration 90 nM)
In short: (§1)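 For binding z-scores, the reference was random background probes on custom Agilent 4×180K protein-binding microarrays. These arrays were incubated 1 h with ligand-free nuclear receptor dimers in PBS pH 7.4, 2% milk, 0.02% Triton X-100, 1 mM DTT, 0.2 mg/mL BSA and 0.4 mg/ml salmon testes DNA. Fluorescence was scanned after antibody detection of each partner (one per run) and regression-normalized.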

[2] = test system: LXRa:RXRa (NR concentration 270 nM, RXRa partner concentration 90 nM)
In short: as §1

[3] = test system: LXRa homodimer (NR concentration 270 nM)
In short: as §1

[4] = test system: LXRb:RXRa (NR concentration 270 nM, RXRa partner concentration 90 nM)
In short: as §1

[5] = test system: LXRb homodimer (NR concentration 270 nM)
In short: as §1

[6] = test system: PPARa:RXRa (NR concentration 270 nM, RXRa partner concentration 90 nM)
In short: as §1

[7] = test system: PPARg:RXRa (NR concentration 180 nM, RXRa partner concentration 90 nM)
In short: as §1

[8] = test system: PPARg:RXRa 270nM:90nM, anti-RXR (NR concentration 270 nM, RXRa partner concentration 90 nM)
In short: as §1

[9] = test system: PPARg:RXRa 30nM:10nM, anti-RXR (NR concentration 30 nM, RXRa partner concentration 10 nM)
In short: as §1

[10] = test system: PPARg:RXRa 90nM:30nM, anti-RXR (NR concentration 90 nM, RXRa partner concentration 30 nM)
In short: as §1

[11] = test system: PPARg:RXRa DBDmut IVT, anti-RXR (DBD mutation: RXRa K156A/R161A, NR concentration 270 nM, RXRa partner concentration 90 nM)
In short: as §1

[12] = test system: PPARg:RXRa IVT, anti-PPARg (NR concentration 270 nM, RXRa partner concentration 90 nM)
In short: as §1

[13] = test system: PPARg DBDmut:RXRa IVT, anti-PPARg (DBD mutation: PPARg1 K132A/R137A, NR concentration 270 nM, RXRa partner concentration 90 nM)
In short: as §1

[14] = test system: PPARg DBDmut IVT, anti-PPARg (DBD mutation: PPARg1 K132A/R137A, NR concentration 270 nM)
In short: as §1

[15] = test system: PPARg homodimer (NR concentration 180 nM)
In short: as §1

[16] = test system: PXR:RXRa (NR concentration 270 nM, RXRa partner concentration 90 nM)
In short: as §1

[17] = test system: PXR homodimer (NR concentration 270 nM)
In short: as §1

[18] = test system: RARa:RXR (NR concentration 270 nM, RXRa partner concentration 90 nM)
In short: as §1

[19] = test system: RARa homodimer (NR concentration 270 nM)
In short: as §1

[20] = test system: RARb:RXRa (NR concentration 270 nM, RXRa partner concentration 90 nM)
In short: as §1

## AGTCAAAGTTCAGCTAGGTAACGTAAGATATGCT
[1]
  PBM binding z-score: 3.9
[2]
  PBM binding z-score: 3.86
[3]
  PBM binding z-score: 1.68
[4]
  PBM binding z-score: 1.91
[5]
  PBM binding z-score: 0.177
[6]
  PBM binding z-score: 3.34
[7]
  PBM binding z-score: 4.61
[8]
  PBM binding z-score: 4.73
[9]
  PBM binding z-score: 2.11
[10]
  PBM binding z-score: 4.07
[11]
  PBM binding z-score: 0.153
[12]
  PBM binding z-score: 2.1
[13]
  PBM binding z-score: 0.968
[14]
  PBM binding z-score: 0.836
[15]
  PBM binding z-score: 1.67
[16]
  PBM binding z-score: 3.01
[17]
  PBM binding z-score: 1.8
[18]
  PBM binding z-score: 2.29
[19]
  PBM binding z-score: 1.19
[20]
  PBM binding z-score: 4.37

## CGTAAAAGTTCAAGGTAACGTAACAGAAAGCAGC
[1]
  PBM binding z-score: 5.78
[2]
  PBM binding z-score: 5.24
[3]
  PBM binding z-score: 2.41
[4]
  PBM binding z-score: 3.04
[5]
  PBM binding z-score: 1.2
[6]
  PBM binding z-score: 4.35
[7]
  PBM binding z-score: 2.48
[8]
  PBM binding z-score: 3.11
[9]
  PBM binding z-score: 1.09
[10]
  PBM binding z-score: 1.91
[11]
  PBM binding z-score: 0.129
[12]
  PBM binding z-score: 1.62
[13]
  PBM binding z-score: 1.87
[14]
  PBM binding z-score: 1.28
[15]
  PBM binding z-score: 2.19
[16]
  PBM binding z-score: 3.49
[17]
  PBM binding z-score: 1.82
[18]
  PBM binding z-score: 2.92
[19]
  PBM binding z-score: 1.29
[20]
  PBM binding z-score: 4.99

## CAAACTAGGTCACCGGAAGCTCAAAGTCCGCATG
[1]
  PBM binding z-score: 4.54
[2]
  PBM binding z-score: 2.93
[3]
  PBM binding z-score: 0.559
[4]
  PBM binding z-score: 2.24
[5]
  PBM binding z-score: 0.297
[6]
  PBM binding z-score: 5.45
[7]
  PBM binding z-score: 9.51
[8]
  PBM binding z-score: 7.22
[9]
  PBM binding z-score: 5.15
[10]
  PBM binding z-score: 7.39
[11]
  PBM binding z-score: 8.73
[12]
  PBM binding z-score: 9.13
[13]
  PBM binding z-score: 6.78
[14]
  PBM binding z-score: 2.89
[15]
  PBM binding z-score: 2.58
[16]
  PBM binding z-score: 1.9
[17]
  PBM binding z-score: 0.365
[18]
  PBM binding z-score: 3.19
[19]
  PBM binding z-score: 1.19
[20]
  PBM binding z-score: 4.38

## CAAACTAGGTCATAGGTCAAAGTCGAGCCAACCA
[1]
  PBM binding z-score: 7.12
[2]
  PBM binding z-score: 5.85
[3]
  PBM binding z-score: 3.78
[4]
  PBM binding z-score: 5.36
[5]
  PBM binding z-score: 1.14
[6]
  PBM binding z-score: 7.84
[7]
  PBM binding z-score: 12.8
[8]
  PBM binding z-score: 10.5
[9]
  PBM binding z-score: 11.6
[10]
  PBM binding z-score: 12
[11]
  PBM binding z-score: 8.12
[12]
  PBM binding z-score: 8.93
[13]
  PBM binding z-score: 3.18
[14]
  PBM binding z-score: 1.68
[15]
  PBM binding z-score: 3.4
[16]
  PBM binding z-score: 5.05
[17]
  PBM binding z-score: 0.241
[18]
  PBM binding z-score: 7.38
[19]
  PBM binding z-score: 0.929
[20]
  PBM binding z-score: 4.76

## CCTACTGGGCCAAAGGTCATTGCTTCCAATGCTC
[1]
  PBM binding z-score: 4.94
[2]
  PBM binding z-score: 5.17
[3]
  PBM binding z-score: 4.85
[4]
  PBM binding z-score: 4.86
[5]
  PBM binding z-score: 0.985
[6]
  PBM binding z-score: 6.51
[7]
  PBM binding z-score: 11.3
[8]
  PBM binding z-score: 9.77
[9]
  PBM binding z-score: 10.1
[10]
  PBM binding z-score: 11.1
[11]
  PBM binding z-score: 5.34
[12]
  PBM binding z-score: 6.61
[13]
  PBM binding z-score: -0.293
[14]
  PBM binding z-score: 0.248
[15]
  PBM binding z-score: 2.84
[16]
  PBM binding z-score: 5.39
[17]
  PBM binding z-score: 1.64
[18]
  PBM binding z-score: 5.98
[19]
  PBM binding z-score: 0.417
[20]
  PBM binding z-score: 4.49

## TCGAGTAGGTGAGGGGCATTCAGAATGGCGTCGA
[1]
  PBM binding z-score: 0.283
[2]
  PBM binding z-score: -0.0871
[3]
  PBM binding z-score: -0.49
[4]
  PBM binding z-score: 1.21
[5]
  PBM binding z-score: 0.881
[6]
  PBM binding z-score: 1.47
[7]
  PBM binding z-score: 1.99
[8]
  PBM binding z-score: 3.31
[9]
  PBM binding z-score: 1.98
[10]
  PBM binding z-score: 2.63
[11]
  PBM binding z-score: 3.64
[12]
  PBM binding z-score: 3.75
[13]
  PBM binding z-score: -0.208
[14]
  PBM binding z-score: 0.0293
[15]
  PBM binding z-score: 0.149
[16]
  PBM binding z-score: 0.21
[17]
  PBM binding z-score: -0.342
[18]
  PBM binding z-score: -0.0572
[19]
  PBM binding z-score: -0.832
[20]
  PBM binding z-score: 0.965

## AGAACGAGGGCAATGAGTTGATAGCTCGGGTGGC
[1]
  PBM binding z-score: 0.0898
[2]
  PBM binding z-score: -0.196
[3]
  PBM binding z-score: -0.745
[4]
  PBM binding z-score: -0.286
[5]
  PBM binding z-score: -0.548
[6]
  PBM binding z-score: 1.23
[7]
  PBM binding z-score: 1.03
[8]
  PBM binding z-score: 0.695
[9]
  PBM binding z-score: -0.213
[10]
  PBM binding z-score: 0.434
[11]
  PBM binding z-score: 3.68
[12]
  PBM binding z-score: 2.41
[13]
  PBM binding z-score: 0.337
[14]
  PBM binding z-score: -0.763
[15]
  PBM binding z-score: -0.195
[16]
  PBM binding z-score: 1.36
[17]
  PBM binding z-score: 5.33
[18]
  PBM binding z-score: 0.0914
[19]
  PBM binding z-score: -0.796
[20]
  PBM binding z-score: 2.08

## GGAACGAGGGCAAACTTGATAGCATCTGTCGACG
[1]
  PBM binding z-score: 1.14
[2]
  PBM binding z-score: 0.523
[3]
  PBM binding z-score: -0.0239
[4]
  PBM binding z-score: 0.598
[5]
  PBM binding z-score: -0.25
[6]
  PBM binding z-score: 2.18
[7]
  PBM binding z-score: 1.54
[8]
  PBM binding z-score: 1.87
[9]
  PBM binding z-score: 0.362
[10]
  PBM binding z-score: 1.16
[11]
  PBM binding z-score: 4.42
[12]
  PBM binding z-score: 3.21
[13]
  PBM binding z-score: 0.0378
[14]
  PBM binding z-score: -0.343
[15]
  PBM binding z-score: 0.366
[16]
  PBM binding z-score: 0.618
[17]
  PBM binding z-score: 0.169
[18]
  PBM binding z-score: 0.525
[19]
  PBM binding z-score: -0.264
[20]
  PBM binding z-score: 2.16
